Laboratory results taken from the supplement of paper PMC8728848.
Shown is part of a subset that was picked to be rich in the strongest signals.

Legend:
Assay in all cases: glycan array binding signal (z-score within array); higher = stronger binding
Settings in all cases: glycan notation: IUPAC condensed, linker removed
[1] = molecular target: Fuc(a1-2)Gal(b1-4)GlcNAc(b1-3)Gal(b1-4)GlcNAc
In short: (§1)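 Glycan array data were curated from 3228 arrays in the Consortium for Functional Glycomics database and kept only where the protein sequence was available. Glycan names were converted to IUPAC-condensed notation, and columns mapping to the same glycan were averaged. The binding signal is a within-array Z-score, averaged across arrays of the same protein sequence at different concentrations or buffers and across linkers. Negative Z-scores can be read as non-binding.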

[2] = molecular target: Fuc(a1-2)Gal(b1-4)GlcNAc(b1-3)Gal(b1-4)GlcNAc(b1-3)Gal(b1-4)GlcNAc
In short: as §1

[3] = molecular target: Fuc(a1-2)Gal(b1-4)[Fuc(a1-3)]GlcNAc(b1-3)Gal(b1-4)[Fuc(a1-3)]GlcNAc(b1-3)Gal(b1-4)[Fuc(a1-3)]GlcNAc
In short: as §1

[4] = molecular target: Fuc(a1-2)[GalNAc(a1-3)]Gal(b1-4)GlcNAc
In short: as §1

Fuc(a1-3)GlcNAc = molecular target: Fuc(a1-3)GlcNAc
In short: as §1

Gal(a1-4)Gal(b1-4)Glc = molecular target: Gal(a1-4)Gal(b1-4)Glc
In short: as §1

Gal(b1-2)Gal = molecular target: Gal(b1-2)Gal
In short: as §1

[5] = molecular target: Gal(b1-3)GalNAc(b1-4)[Neu5Ac(a2-3)]Gal(b1-4)Glc
In short: as §1

Gal(b1-4)GlcNAc = molecular target: Gal(b1-4)GlcNAc
In short: as §1

[6] = molecular target: Gal(b1-4)GlcNAc(b1-3)Gal(b1-4)[Fuc(a1-3)]GlcNAc(b1-3)Gal(b1-4)[Fuc(a1-3)]GlcNAc
In short: as §1

Gal3S(b1-4)GlcNAc = molecular target: Gal3S(b1-4)GlcNAc
In short: as §1

Gal3S6S(b1-4)GlcNAc6S = molecular target: Gal3S6S(b1-4)GlcNAc6S
In short: as §1

Gal4S6S(b1-4)GlcNAc = molecular target: Gal4S6S(b1-4)GlcNAc
In short: as §1

Gal6S(b1-4)Glc6S = molecular target: Gal6S(b1-4)Glc6S
In short: as §1

Glc(a1-4)Glc = molecular target: Glc(a1-4)Glc
In short: as §1

Glc(a1-6)Glc(a1-6)Glc = molecular target: Glc(a1-6)Glc(a1-6)Glc
In short: as §1

Glc(b1-4)Glc = molecular target: Glc(b1-4)Glc
In short: as §1

[7] = molecular target: Man(a1-2)Man(a1-2)Man(a1-6)[Man(a1-3)]Man
In short: as §1

[8] = molecular target: Neu5Ac(a2-3)[GalNAc(b1-4)]Gal(b1-4)Glc
In short: as §1

Neu5Gc(a2-3)Gal(b1-4)Glc = molecular target: Neu5Gc(a2-3)Gal(b1-4)Glc
In short: as §1

[9] = molecular target: Neu5Ac(a2-3)Gal(b1-3)[Neu5Ac(a2-6)]GlcNAc(b1-3)[Fuc(a1-3)[Gal(b1-4)]GlcNAc(b1-6)]Gal(b1-4)Glc
In short: as §1

[10] = molecular target: Neu5Ac(a2-3)Gal(b1-4)GlcNAc(b1-2)Man
In short: as §1

[11] = molecular target: Neu5Ac(a2-3)Gal(b1-4)[Fuc(a1-3)]GlcNAc(b1-3)Gal(b1-4)[Fuc(a1-3)]GlcNAc(b1-3)Gal(b1-4)[Fuc(a1-3)]GlcNAc
In short: as §1

[12] = molecular target: Neu5Ac(a2-3)Gal(b1-4)[Fuc(a1-3)]GlcNAc(b1-3)GalNAc
In short: as §1

[13] = molecular target: Neu5Ac(a2-6)Gal(b1-4)GlcNAc(b1-3)Gal(b1-4)GlcNAc(b1-3)Gal(b1-4)GlcNAc
In short: as §1

[14] = molecular target: Neu5Ac(a2-6)Gal(b1-4)GlcNAc(b1-6)GalNAc
In short: as §1

[15] = molecular target: Neu5Ac(a2-8)Neu5Ac(a2-3)Gal(b1-3)GalNAc(b1-4)[Neu5Ac(a2-8)Neu5Ac(a2-3)]Gal(b1-4)Glc
In short: as §1

Neu5Ac(b2-6)GalNAc = molecular target: Neu5Ac(b2-6)GalNAc
In short: as §1

[16] = molecular target: Neu5Ac9Ac(a2-3)Gal(b1-3)GlcNAc
In short: as §1

[17] = molecular target: Fuc(a1-2)Gal(b1-4)[Fuc(a1-3)]GlcNAc(b1-3)Gal(b1-4)[Fuc(a1-3)]GlcNAc
In short: as §1

[18] = molecular target: Fuc(a1-2)[Gal(a1-3)]Gal(b1-4)[Fuc(a1-3)]GlcNAc
In short: as §1

[19] = molecular target: Fuc(a1-3)[Gal(b1-4)]GlcNAc(b1-2)Man(a1-3)[Fuc(a1-3)[Gal(b1-4)]GlcNAc(b1-2)Man(a1-6)]Man(b1-4)GlcNAc(b1-4)[Fuc(a1-6)]GlcNAc
In short: as §1

[20] = molecular target: Gal(a1-3)Gal(b1-4)[Fuc(a1-3)]GlcNAc(b1-2)Man(a1-3)[Gal(a1-3)Gal(b1-4)[Fuc(a1-3)]GlcNAc(b1-2)Man(a1-6)]Man(b1-4)GlcNAc(b1-4)GlcNAc
In short: as §1

Gal(a1-3)GalNAc = molecular target: Gal(a1-3)GalNAc
In short: as §1

Gal(a1-6)Glc = molecular target: Gal(a1-6)Glc
In short: as §1

Gal(b1-3)Gal(b1-4)GlcNAc = molecular target: Gal(b1-3)Gal(b1-4)GlcNAc
In short: as §1

Gal(b1-3)GalNAc = molecular target: Gal(b1-3)GalNAc
In short: as §1

[21] = molecular target: Gal(b1-3)GalNAc(a1-3)[Fuc(a1-2)]Gal(b1-4)GlcNAc
In short: as §1

[22] = molecular target: Gal(b1-3)GlcNAc(b1-2)Man(a1-3)[Gal(b1-3)GlcNAc(b1-2)Man(a1-6)]Man(b1-4)GlcNAc(b1-4)[Fuc(a1-6)]GlcNAc
In short: as §1

[23] = molecular target: Gal(b1-3)[Fuc(a1-4)]GlcNAc(b1-3)Gal(b1-4)[Fuc(a1-3)]GlcNAc
In short: as §1

[24] = molecular target: Gal(b1-4)GlcNAc(b1-2)Man(a1-6)Man(b1-4)GlcNAc(b1-4)GlcNAc
In short: as §1

Gal3S(b1-4)Glc6S = molecular target: Gal3S(b1-4)Glc6S
In short: as §1

Gal3S(b1-4)GlcNAc6S = molecular target: Gal3S(b1-4)GlcNAc6S
In short: as §1

Gal6S(b1-4)GlcNAc = molecular target: Gal6S(b1-4)GlcNAc
In short: as §1

[25] = molecular target: GlcNAc(a1-4)Gal(b1-4)GlcNAc(b1-3)Gal(b1-4)GlcNAc
In short: as §1

[26] = molecular target: GlcNAc(b1-2)Man(a1-3)[GlcNAc(b1-2)Man(a1-6)]Man(b1-4)GlcNAc(b1-4)[Fuc(a1-6)]GlcNAc
In short: as §1

[27] = molecular target: GlcNAc(b1-3)[GlcNAc(b1-6)]GalNAc
In short: as §1

[28] = molecular target: GlcNAc(b1-4)GlcNAc(b1-4)GlcNAc(b1-4)GlcNAc(b1-4)GlcNAc
In short: as §1

GlcNAc3Prop(b1-4)GlcNAc = molecular target: GlcNAc3Prop(b1-4)GlcNAc
In short: as §1

[29] = molecular target: Man(a1-2)Man(a1-3)[Man(a1-2)Man(a1-6)]Man
In short: as §1

Man(a1-6)Man = molecular target: Man(a1-6)Man
In short: as §1

[30] = molecular target: Neu5Ac(a2-3)Gal(b1-4)GlcNAc(b1-3)Gal(b1-4)[Fuc(a1-3)]GlcNAc
In short: as §1

[31] = molecular target: Neu5Gc(a2-3)Gal(b1-4)GlcNAc
In short: as §1

B1: FaeGac (Escherichia coli) (protein)
chain: WMTGDFNGSVDIGGSITADDYRQKWEWKVGTGLNGFGNVLNDLTNGGTKLTITVTGNKPILLGRTKEAFATPVTGGVDGIPHIAFTDYEGASVVLRNPDGETNKKGLAYFVLPMKNAEGTKVGSVKVNASYAGVLGRGGVTSADGELLSLFADGLSSIFYGGLPRGSELSAGSAAAERTKLFGSLSRNDILGQIQRVNANITSLVDVAGSYRENMEYTDGTVVSAAYALGIANGQTIEATFNQAVTTSTQWSAPLNVAITYY
- glycan array binding signal (z-score) [1]: -0.23
- glycan array binding signal (z-score) [2]: -0.359
- glycan array binding signal (z-score) [3]: -0.161
- glycan array binding signal (z-score) [4]: -0.577
- glycan array binding signal (z-score) (Fuc(a1-3)GlcNAc): 0.65
- glycan array binding signal (z-score) (Gal(a1-4)Gal(b1-4)Glc): -0.179
- glycan array binding signal (z-score) (Gal(b1-2)Gal): 0.274
- glycan array binding signal (z-score) [5]: -0.107
- glycan array binding signal (z-score) (Gal(b1-4)GlcNAc): -0.506
- glycan array binding signal (z-score) [6]: 0.771
- glycan array binding signal (z-score) (Gal3S(b1-4)GlcNAc): 0.384
- glycan array binding signal (z-score) (Gal3S6S(b1-4)GlcNAc6S): -0.43
- glycan array binding signal (z-score) (Gal4S6S(b1-4)GlcNAc): -0.495
- glycan array binding signal (z-score) (Gal6S(b1-4)Glc6S): 0.68
- glycan array binding signal (z-score) (Glc(a1-4)Glc): 10.9
- glycan array binding signal (z-score) (Glc(a1-6)Glc(a1-6)Glc): 6.96
- glycan array binding signal (z-score) (Glc(b1-4)Glc): 2.95
- glycan array binding signal (z-score) [7]: 2.13
- glycan array binding signal (z-score) [8]: 0.008
- glycan array binding signal (z-score) (Neu5Gc(a2-3)Gal(b1-4)Glc): -0.764

B2: OrfX (Escherichia coli), Q9X4B6_ECOLX (protein)
chain: MIKIARIAVTLGLLSSLGAQAYAAGLVVNDNDLRNDLAWLSDRGVIHLSLSTWPLSQEEIARALKKAKPSYSSEQVVLARINQRLSALKADFRVTGYTSTDQPGTPQGFGQTQPADNSLGLAFNNSGEWWDVHLQGNVEGGERISNGSRFNANGAYGAVKFWNQWLSFGQVPQWWGPGYEGSLIRGDAMRPMTGFLMQRAEQAAPETWWLRWVGPWQYQISASQMNQYTAVPHAKIIGGRFTFTPFQSLELGASRIMQWGGEGRPQSFSSFWDGFTGHDNTGTDNEPGNQLAGFDFKFKLEPTLGWPVSFYGQMVGEDESGYLPSANMFLGGVEGHHGWGKDTVNWYVEAHDTRTNMSRTNYSYTHHIYKDGYYQQGYPLGDAMGGDGQLIAGKVELITEDNQRWSTRLVYAKVNPENQSINKAFPHADTLKGLQLGWSGDVYQSVRLNTSLWYTNANNSDSDDVGASAGIEIPFSL
- glycan array binding signal (z-score) [9]: -0.357
- glycan array binding signal (z-score) [10]: 7.89
- glycan array binding signal (z-score) [11]: -0.34
- glycan array binding signal (z-score) [12]: 7.1
- glycan array binding signal (z-score) [13]: -0.288
- glycan array binding signal (z-score) [14]: 3.4
- glycan array binding signal (z-score) [15]: -0.409
- glycan array binding signal (z-score) (Neu5Ac(b2-6)GalNAc): -0.166
- glycan array binding signal (z-score) [16]: -0.162

B3: FedF (Escherichia coli), Q47212 (protein)
chain: MRLKYILIIPLLLISLSVFASTLQVDKSVSYDWINSSASSAQVTGTLLGTGKTNTTQMPALYTWQHQIYNVNFIPSSSGTLTCQAGTILVWKNGRETQYALECRVSIHHSSGSINESQWGQQSQVGFGTACGNKKCRFTGFEISLRIPPNAQTYPLSSGDLKGSFSLTNKEVNWSASIYVPAIAKSYRLDTSITLPDTVNLKQNQATPVYYTFSAPSVSNTITGIPNQNDMPSSNVKLTIGPIQSKTTALYVQPDATGSWYDLSKSITMTVVKSSMLNFKGINAKPGNVTLSVPIVFEIQ
- glycan array binding signal (z-score) [1]: -0.446
- glycan array binding signal (z-score) [17]: -0.053
- glycan array binding signal (z-score) [18]: 0.755
- glycan array binding signal (z-score) [19]: -0.17
- glycan array binding signal (z-score) [20]: -0.084
- glycan array binding signal (z-score) (Gal(a1-3)GalNAc): -0.219
- glycan array binding signal (z-score) (Gal(a1-6)Glc): 0.241
- glycan array binding signal (z-score) (Gal(b1-3)Gal(b1-4)GlcNAc): -0.144
- glycan array binding signal (z-score) (Gal(b1-3)GalNAc): -0.092
- glycan array binding signal (z-score) [21]: -0.088
- glycan array binding signal (z-score) [22]: 0.741
- glycan array binding signal (z-score) [23]: -0.274
- glycan array binding signal (z-score) [24]: 0.184
- glycan array binding signal (z-score) (Gal3S(b1-4)Glc6S): 1.04
- glycan array binding signal (z-score) (Gal3S(b1-4)GlcNAc6S): 0.729
- glycan array binding signal (z-score) (Gal3S6S(b1-4)GlcNAc6S): 1.97
- glycan array binding signal (z-score) (Gal6S(b1-4)GlcNAc): 0.402
- glycan array binding signal (z-score) [25]: 0.918
- glycan array binding signal (z-score) [26]: 1.99
- glycan array binding signal (z-score) [27]: -0.248
- glycan array binding signal (z-score) [28]: -0.269
- glycan array binding signal (z-score) (GlcNAc3Prop(b1-4)GlcNAc): 13.7
- glycan array binding signal (z-score) [29]: 0.257
- glycan array binding signal (z-score) (Man(a1-6)Man): -0.145
- glycan array binding signal (z-score) [30]: -0.292
- glycan array binding signal (z-score) [31]: -0.223
